Laboratory results reported in PubChem BioAssay (NCI).
The panel holds about 79,000 compounds, 15% with a hit somewhere; the sample as a whole holds those more often. The source made the active and inactive calls. Cut-off read from the data, not from the text of the source: active = growth inhibition above about 70%; inactive = the rest.

Legend:
[1] = NCI Yeast Anticancer Drug Screen. Data for the rad52 strain (AID 147);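 note: 0% = growth of vehicle-treated control cultures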; conditions: S. cerevisiae rad52 mutant growth inhibition, active compounds read high
Method in brief: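 Vehicle-treated cultures served as the reference for growth inhibition of compound-exposed yeast bearing a DNA repair mutation.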

[2] = NCI Yeast Anticancer Drug Screen. Data for the wt1 strain (AID 149);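 note: 0% = growth of vehicle-treated wt1 cultures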; conditions: S. cerevisiae wt1 strain (SPY 50644) growth inhibition, active compounds read high
Method in brief: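 wt1 yeast, compound-treated; % growth inhibition vs vehicle control.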

[3] = NCI Yeast Anticancer Drug Screen. Data for the rad50EPP+ strain (AID 151);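 note: 0% = growth of vehicle-treated control cultures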; conditions: S. cerevisiae rad50 mutant strain, active compounds read high
Method in brief: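 In this screen, rad50EPP+ yeast were exposed to compounds. Growth inhibition was scored against vehicle-treated controls.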

[4] = NCI Yeast Anticancer Drug Screen. Data for the mgt1 strain (AID 153); conditions: S. cerevisiae mgt1 mutant growth inhibition, active compounds read high
Method in brief: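 mgt1 strain exposed; growth vs vehicle control recorded as inhibition.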

[5] = NCI Yeast Anticancer Drug Screen. Data for the rad50 strain (AID 155);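 note: 0% = growth of vehicle-only cultures of the same strain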; conditions: S. cerevisiae rad50 strain growth inhibition, active compounds read high
Method in brief: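 Genetically altered yeast (DNA repair pathway); compound treatment; growth inhibition vs vehicle ctrl.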

[6] = NCI Yeast Anticancer Drug Screen. Data for the mec2-1 strain (AID 157); conditions: S. cerevisiae mec2-1 strain, active compounds read high
Method in brief: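 Vehicle-treated cultures served as reference for growth inhibition of compound-exposed mec2-1 yeast.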

[7] = NCI Yeast Anticancer Drug Screen. Data for the rad14 strain (AID 159);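 note: 0% = growth of vehicle-treated control cultures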; conditions: S. cerevisiae rad14 strain growth inhibition, active compounds read high
Method in brief: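 Test compounds were applied to a repair-deficient yeast strain. Its growth was then compared with that of cultures given vehicle alone, and inhibition was expressed relative to those controls.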

[8] = NCI Yeast Anticancer Drug Screen. Data for the sgs1 mgt1 strain (AID 161);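 note: 0% = growth of cultures given vehicle only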; conditions: S. cerevisiae sgs1 mgt1 strain, active compounds read high
Method in brief: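 Test agents were incubated with a DNA-repair-mutant yeast strain. Growth was then read and compared against vehicle-treated controls.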

[9] = NCI Yeast Anticancer Drug Screen. Data for the CLN2oe strain (AID 163);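 note: 0% = growth of vehicle-only control cultures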; conditions: S. cerevisiae CLN2oe strain, active compounds read high
Method in brief: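 Inhibition relative to vehicle-treated yeast is reported. Cells: strain with genetic alteration in cell-cycle control, grown with compound.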

[10] = NCI Yeast Anticancer Drug Screen. Data for the cln2 rad14 strain (AID 165);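 note: 0% = growth equal to vehicle treated cultures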; conditions: S. cerevisiae cln2 rad14 strain, active compounds read high
Method in brief: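 Each compound was tested on cln2 rad14 yeast. Inhibition of growth was calculated against vehicle-exposed controls.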

[11] = NCI Yeast Anticancer Drug Screen. Data for the bub3 strain (AID 167); conditions: S. cerevisiae bub3 mutant strain, active compounds read high
Method in brief: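 Yeast carrying a defined mutation is treated with each compound, and growth is compared with that of vehicle-exposed cells to give inhibition.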

[12] = NCI Yeast Anticancer Drug Screen. Data for the wt2 strain (AID 169);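 note: 0% = growth of vehicle-treated yeast cultures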; conditions: S. cerevisiae wt2 strain growth inhibition, active compounds read high
Method in brief: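 Inhibition of yeast growth was determined after compound treatment, normalised to controls receiving only vehicle.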

[13] = NCI Yeast Anticancer Drug Screen. Data for the mlh1 strain (AID 171);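 note: 0% = growth of vehicle-treated control cultures of the same strain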; conditions: S. cerevisiae mlh1 strain growth inhibition, active compounds read high
Method in brief: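 Vehicle-normalised growth inhibition of a repair- or checkpoint-altered yeast strain following compound treatment.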

[14] = NCI Yeast Anticancer Drug Screen. Data for the sgs1 strain (AID 173);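 note: 0% = growth of vehicle-only control cultures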; conditions: S. cerevisiae sgs1 mutant, active compounds read high
Method in brief: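 Screen format: yeast with repair or checkpoint alterations, compound exposure, growth read relative to vehicle.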

[15] = NCI Yeast Anticancer Drug Screen. Data for the mlh1 rad18 strain (AID 175); conditions: S. cerevisiae mlh1 rad18 strain growth inhibition, active compounds read high
Method in brief: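 Vehicle-treated cultures served as the reference for growth inhibition in a yeast strain carrying DNA damage repair alterations exposed to each compound.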

[16] = NCI Yeast Anticancer Drug Screen. Data for the rad18 strain (AID 177); conditions: S. cerevisiae rad18 mutant growth inhibition, active compounds read high
Method in brief: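 Test articles were incubated with altered yeast defective in DNA damage repair. Results are given as inhibition of growth versus vehicle.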

[17] = at 5.0 µM (retest, dose inferred, filed as 0.5)
[18] = at 50.0 µM (retest, dose inferred, filed as 5.0)

Measured: growth inhibition

CCCCCCCCCCC(=O)Cl
active: [2]; at 100.0 µM 85% | [4]; at 100.0 µM 85% | [5]; [17] 100% | [5]; [18] 98% | [6]; [17] 100% | [6]; [18] 98% | [6]; at 100.0 µM 83% | [7]; at 100.0 µM 88% | [9]; at 100.0 µM 77% | [12]; at 100.0 µM 82% | [13]; at 100.0 µM 82% | [14]; at 100.0 µM 90% | [15]; [17] 100% | [15]; [18] 99% | [16]; at 100.0 µM 89%
inactive: [1]; at 1.2 µM 13% | [1]; at 3.7 µM 13% | [1]; at 11.0 µM 12% | [1]; at 33.0 µM 9% | [1]; at 100.0 µM 31% | [2]; at 1.2 µM 9% | [2]; at 3.7 µM -2% | [2]; at 11.0 µM -5% | [2]; at 33.0 µM -5% | [3]; at 1.2 µM 18% | [3]; at 3.7 µM 22% | [3]; at 11.0 µM 25% | [3]; at 33.0 µM 40% | [3]; at 100.0 µM 46% | [4]; at 1.2 µM -21% | [4]; at 3.7 µM -25% | [4]; at 11.0 µM -28% | [4]; at 33.0 µM -32% | [5]; at 1.2 µM 14% | [5]; at 3.7 µM 18% | [5]; at 11.0 µM 2% | [5]; at 33.0 µM 9% | [5]; at 50.0 µM 58.2% | [5]; at 100.0 µM 29% | [6]; at 1.2 µM -1% | [6]; at 3.7 µM 7% | [6]; at 11.0 µM -9% | [6]; at 33.0 µM -23% | [6]; at 50.0 µM 7.75% | [7]; at 1.2 µM -1% | [7]; at 3.7 µM -2% | [7]; at 11.0 µM -8% | [7]; at 33.0 µM 39% | [8]; [17] -18% | [8]; [18] 36% | [8]; at 50.0 µM 56.9% | [9]; at 1.2 µM -4% | [9]; at 3.7 µM -9% | [9]; at 11.0 µM -25% | [9]; at 33.0 µM -18% | [10]; [17] 36% | [10]; [18] 58% | [10]; at 50.0 µM 31.9% | [11]; at 1.2 µM -9% | [11]; at 3.7 µM -4% | [11]; [17] 16% | [11]; at 11.0 µM -34% | [11]; at 33.0 µM -33% | [11]; [18] 64% | [11]; at 50.0 µM 12.1% | [11]; at 100.0 µM 54% | [12]; at 1.2 µM 5% | [12]; at 3.7 µM 1% | [12]; at 11.0 µM -4% | [12]; at 33.0 µM -2% | [13]; at 1.2 µM 14% | [13]; at 3.7 µM 7% | [13]; at 11.0 µM 5% | [13]; at 33.0 µM 2% | [14]; at 1.2 µM 18% | [14]; at 3.7 µM 14% | [14]; at 11.0 µM 15% | [14]; at 33.0 µM 25% | [15]; at 50.0 µM -13.4% | [16]; at 1.2 µM 25% | [16]; at 3.7 µM 21% | [16]; at 11.0 µM 15% | [16]; at 33.0 µM 9%

COc1ccc(-c2cn(-c3ccc(I)cc3)c3ncnc(N)c23)cc1
active: [6]; [18] 78% | [8]; [18] 82% | [11]; [18] 72%
inactive: [1]; at 1.2 µM -2% | [1]; at 3.7 µM -5% | [1]; at 11.0 µM -9% | [1]; at 33.0 µM -7% | [1]; at 100.0 µM -8% | [2]; at 1.2 µM -4% | [2]; at 3.7 µM -4% | [2]; at 11.0 µM -10% | [2]; at 33.0 µM -11% | [2]; at 100.0 µM -2% | [3]; at 1.2 µM -2% | [3]; at 3.7 µM 1% | [3]; at 11.0 µM 6% | [3]; at 33.0 µM 8% | [3]; at 100.0 µM 6% | [4]; at 1.2 µM -6% | [4]; at 3.7 µM -8% | [4]; at 11.0 µM -11% | [4]; at 33.0 µM 2% | [4]; at 100.0 µM 17% | [5]; at 1.2 µM -2% | [5]; at 3.7 µM -2% | [5]; [17] 4% | [5]; at 11.0 µM -2% | [5]; at 33.0 µM 1% | [5]; [18] 69% | [5]; at 50.0 µM 14.8% | [5]; at 100.0 µM -10% | [6]; at 1.2 µM -4% | [6]; at 3.7 µM -4% | [6]; [17] -6% | [6]; at 11.0 µM -5% | [6]; at 33.0 µM 0% | [6]; at 50.0 µM 1.7% | [6]; at 100.0 µM 1% | [7]; at 1.2 µM -5% | [7]; at 3.7 µM -8% | [7]; at 11.0 µM -12% | [7]; at 33.0 µM -8% | [7]; at 100.0 µM -1% | [8]; [17] 39% | [8]; at 50.0 µM -11.2% | [9]; at 1.2 µM -7% | [9]; at 3.7 µM -8% | [9]; at 11.0 µM -2% | [9]; at 33.0 µM 9% | [9]; at 100.0 µM 4% | [10]; [17] 4% | [10]; [18] 65% | [10]; at 50.0 µM -0.5% | [11]; at 1.2 µM -2% | [11]; at 3.7 µM -2% | [11]; [17] 12% | [11]; at 11.0 µM -3% | [11]; at 33.0 µM 0% | [11]; at 50.0 µM 13.2% | [11]; at 100.0 µM 0% | [12]; at 1.2 µM -4% | [12]; at 3.7 µM -8% | [12]; at 11.0 µM -10% | [12]; at 33.0 µM -8% | [12]; at 100.0 µM -8% | [13]; at 1.2 µM -2% | [13]; at 3.7 µM -5% | [13]; at 11.0 µM -5% | [13]; at 33.0 µM 10% | [13]; at 100.0 µM 9% | [14]; at 1.2 µM -4% | [14]; at 3.7 µM -5% | [14]; at 11.0 µM -3% | [14]; at 33.0 µM 26% | [14]; at 100.0 µM 29% | [15]; [17] 4% | [15]; [18] -17% | [15]; at 50.0 µM 14.2% | [16]; at 1.2 µM -5% | [16]; at 3.7 µM -9% | [16]; at 11.0 µM -10% | [16]; at 33.0 µM -4% | [16]; at 100.0 µM 0%

Cc1ccc(S(=O)(=O)NC(=O)NC2=NC(C)(C)N(c3ccc(Cl)c(Cl)c3)C(N)=N2)cc1
inactive: [1]; at 1.2 µM -2% | [1]; at 3.7 µM -2% | [1]; at 11.0 µM -1% | [1]; at 33.0 µM -3% | [1]; at 100.0 µM -3% | [2]; at 1.2 µM -2% | [2]; at 3.7 µM 1% | [2]; at 11.0 µM -1% | [2]; at 33.0 µM -1% | [2]; at 100.0 µM -3% | [3]; at 1.2 µM -2% | [3]; at 3.7 µM -3% | [3]; at 11.0 µM -1% | [3]; at 33.0 µM -2% | [3]; at 100.0 µM 4% | [4]; at 1.2 µM 0% | [4]; at 3.7 µM -1% | [4]; at 11.0 µM -4% | [4]; at 33.0 µM 1% | [4]; at 100.0 µM -5% | [5]; at 1.2 µM -2% | [5]; at 3.7 µM -4% | [5]; [17] 7% | [5]; at 11.0 µM -5% | [5]; at 33.0 µM -3% | [5]; [18] 1% | [5]; at 50.0 µM -1.3% | [5]; at 100.0 µM -4% | [6]; at 1.2 µM -2% | [6]; at 3.7 µM 2% | [6]; [17] 1% | [6]; at 11.0 µM 4% | [6]; at 33.0 µM -3% | [6]; [18] -3% | [6]; at 50.0 µM -3.35% | [6]; at 100.0 µM -3% | [7]; at 1.2 µM -1% | [7]; at 3.7 µM 0% | [7]; at 11.0 µM 1% | [7]; at 33.0 µM 1% | [7]; at 100.0 µM 0% | [8]; [17] 6% | [8]; [18] -6% | [8]; at 50.0 µM 4.25% | [9]; at 1.2 µM -9% | [9]; at 3.7 µM -5% | [9]; at 11.0 µM -5% | [9]; at 33.0 µM -1% | [9]; at 100.0 µM -11% | [10]; [17] 1% | [10]; [18] 1% | [11]; at 1.2 µM -2% | [11]; at 3.7 µM -7% | [11]; [17] 1% | [11]; at 11.0 µM -6% | [11]; at 33.0 µM -8% | [11]; [18] -1% | [11]; at 50.0 µM -23.9% | [11]; at 100.0 µM -5%
active: [10]; at 50.0 µM 79.4%
